Source: PubChem BioAssay
Shown are actives, neighbours in structure and some others; about 1.2% of the full set was active somewhere.
GCN5L2 inh: blocks human GCN5L2 histone acetyltransferase; Q92830; GCN5L2 HAT assay, ThioGlo1 CoA-SH fluorescence; Potency, µM (titrated, usually from 58.9 µM), inactives show at the highest dose activity change, negative = inhibition, most hits filed as inhibitors; actives 0.21% (n = 390,000); AID 504327; also: potency is read from the fitted curve at half-maximal effect
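ThioGlo1-coupled HAT assay: 20nM GCN5L2, 70uM acetyl-CoA, 75uM H3(1-25) peptide, pH 7.5. Fluorescence read at 340/540nm at start and after 20 min at room temperature.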
Tb PGK inh: inhibitors of T. brucei phosphoglycerate kinase; PGK/GAPDH coupled, Kinase-Glo luminescence, 60 min; Potency, µM (titrated, usually from 57.5 µM), for inactives: at the highest dose activity change, negative = inhibition, usual class: inhibitors; actives 0.043% (n = 380,000); AID 602233; also: potency is read from the fitted curve at half-maximal effect; nearly all actives have a fitted effect of over 60% in size
Target sequence (P07378 whole entry, looked up): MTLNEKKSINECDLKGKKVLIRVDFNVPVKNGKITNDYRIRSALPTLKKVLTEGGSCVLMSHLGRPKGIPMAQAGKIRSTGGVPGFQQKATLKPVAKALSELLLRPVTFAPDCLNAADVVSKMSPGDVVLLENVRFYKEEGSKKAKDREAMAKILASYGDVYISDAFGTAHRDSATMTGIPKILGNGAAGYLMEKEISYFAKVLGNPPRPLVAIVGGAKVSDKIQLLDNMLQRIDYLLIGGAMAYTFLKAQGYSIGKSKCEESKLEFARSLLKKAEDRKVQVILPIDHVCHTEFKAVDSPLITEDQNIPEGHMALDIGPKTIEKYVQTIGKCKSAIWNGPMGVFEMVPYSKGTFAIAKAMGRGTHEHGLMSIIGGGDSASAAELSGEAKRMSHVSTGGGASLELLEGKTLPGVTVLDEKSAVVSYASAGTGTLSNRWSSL
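Luminescent ATP detection (Kinase-Glo Plus) follows a 60-minute room-temperature incubation, with wells lacking PGK as controls. Buffer: 100 mM TEA (pH 7.6), 5 mM MgCl2, 0.01% Tween-20. Coupling enzyme GAPDH (100 nM final) supplies unstable 1,3-BPG in-well.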
RGS4 inh: blocks human RGS4-accelerated GTP hydrolysis; Potency, µM (highest dose often 114 µM), without a hit: at the highest dose activity change, negative = inhibition, actives largely listed as inhibitors; P49798; actives 0.039% (n = 390,000); AID 504845; Transcreener GDP fluorescence polarization, RGS4-accelerated GTP hydrolysis; also: potency is read from the fitted curve at half-maximal effect; nearly all actives have a fitted effect of over 75% in size
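MLSMR compounds (23 nl, pin-transferred) preincubated 10 min at room temperature with a 500nM (2x) first reagent, then RGS4 at 900nM (2x) plus Transcreener GDP mix added; fluorescence polarization (620/688 nm) read before and after 90 min at 30 °C.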
KCNH2 3.1 inh: inhibitors of human KCNH2 3.1 potassium channel isoform | U2OS KCNH2 3.1, thallium flux FluxOr; active compounds read low | actives 0.95% (n = 340,000) | AID 720553 | activity change, % (tested at about 1.8 µM);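 active = maximum activity change below -70%; inconclusive = maximum activity change from -70% to -50%; inactive = maximum activity change above -50%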;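 also: thallium influx rate constant from kinetic fluorescence after stimulation buffer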
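Normalized rate constant (relative to positive and negative DMSO controls) derived from a 2 min kinetic fluorescence read after stimulation; U2OS cells expressing the 3.1 isoform via virus at 1.77 x 10^8 /mL.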
hERG WT inh: inhibitors of human wildtype KCNH2 potassium channel; Q12809; activity change, % at 1.84 µM; U2OS, BacMam KCNH2, thallium flux FluxOr; active compounds read low; actives 0.37% (n = 340,000);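 active = maximum activity change below -70%; inconclusive = maximum activity change between -70% and -50%; inactive = maximum activity change above -50%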
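U2OS cells were transduced with wild-type KCNH2 virus (2.03 x 10^8 / mL) for 4 h at room temperature, then cultured overnight at 37 C. Thallium flux was read with FluxOr dye. Rate constants were normalized to DMSO controls.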
Pin1 inhibitor: inhibitors of human Pin1; Potency, µM (titrated, usually from 115 µM), without a hit: at the highest dose activity, negative = inhibition, most hits filed as inhibitors; Pin1 FP peptide displacement, HiFluor488, 10 min; Q13526; actives 0.009% (n = 390,000); AID 504891; active = well fitted inhibition curve with a large enough effect in the polarisation, with a control signal flat, not every such curve was filed as active; inconclusive = small, poorly fitted or top-dose-only effect, or effect the other way, or a change in a side signal; inactive = no such curve, though single readings can be large or run the other way; the % refers to the polarisation; also: potency is read from the fitted curve at half-maximal effect
Numbers without * were called inactive; i = inactive; ? = inconclusive; . = no result shown; [ ] = dose if it differs, or a comment. Unless noted, calls follow the shape of the dose curve; as a rule, active = well fitted curve in the direction sought with a large enough effect; inconclusive = small, poorly fitted or top-dose-only effect, or another doubt; inactive = no such curve, though single readings can be large; an effect the other way counts as inactive or inconclusive. % is scaled to controls: 0 for no effect and ±100 for the full control effect.

SMILES	GCN5L2 inh	Tb PGK inh	RGS4 inh	KCNH2 3.1 inh	hERG WT inh	Pin1 inhibitor
O=C(Cc1cccs1)Nc1cc(S(=O)(=O)N2CCCCC2)ccc1Cl	-4%	-3%	-23%	-7	-6	-7%
COc1ccc(C(=O)C2CCCN(Cc3cn(C)nc3-c3ccccc3)C2)cc1F (configuration not stated)	-7%	0%	-8%	-71*	21	3%
COc1ccc(Br)cc1CNCc1c(C(=O)O)c(C)n(Cc2ccccc2C)c1C	-3%	2%	-9%	.	.	3%
Cc1ccc2c(CN3CCN(Cc4ccccc4)CC3)cc(=O)oc2c1	-21%	-1%	2%	-108*	-86*	1%
CCOc1ccc(-c2cc(C(=O)Oc3ccc(C#N)cc3)no2)cc1	-11%	-4%	-4%	.	.	1%
CC(C)c1ccc(NC(=O)c2cc(S(=O)(=O)NCC3COc4ccccc4O3)ccc2F)cc1 (configuration not stated)	-17%	-8%	-1%	-72*	13	-10%
CC[n+]1c(/C=C2/C=C(C)CC(C)(C)C2)sc2ccc(OC)cc21	98%	-5%	?	2	-71*	?
C/C(=N\Nc1ncnc2sc(C)c(C)c12)c1ccccn1	-9%	4%	-11%	-8	-73*	?
COC(=O)c1ccc(OCC(O)CN2CCN(C(=O)c3ccco3)CC2)cc1 (configuration not stated)	-6%	-1%	2%	25	1	-12%
O=C(CN1CCN(S(=O)(=O)c2ccc(Br)s2)CC1)NC1CCCCC1	.	i	?	-3	0	-6%
CCOC(=O)c1ccc(N2C(=O)CC(N3CCN(C/C=C/c4ccccc4)CC3)C2=O)cc1 (configuration not stated)	-6%	-5%	-31%	-101*	-84*	15%
CS(=O)(=O)c1ccc(C(=O)OCC(=O)N2CCCC2)cc1[N+](=O)[O-]	.	.	5%	.	.	-8%
CC(=O)c1ccc(Nc2nc(-c3cccnc3)cs2)cc1	-11%	-1%	-15%	0	-81*	0%
O=C(NCCCn1ccnc1)/C(=C\c1ccc(Br)cc1)NC(=O)c1ccccc1	-17%	-3%	-51%[56.9 µM]	-104*	-125*	-11%
CCOc1ccccc1NC(=O)C(C)n1nnc2sc3c(c2c1=O)CCCC3 (configuration not stated)	-12%	.	-6%	.	.	32%
O=C(NCc1ccco1)/C(=C/c1ccccc1)NC(=O)c1ccco1	-2%	0%	4%	-2	-92*	-11%
C=C(C)CC(C)(C)C	0%	.	.	.	.	.
O=C(COc1ccccc1[N+](=O)[O-])Nc1ccc(NC(=O)c2cc3ccccc3o2)cc1	-4%	3%	?	-119*	-4	26%
CC1CCN(CCCn2c(=S)[nH]c3ccccc3c2=O)CC1	-1%	i	-10%	-15	17	-3%
CSc1nc2ccc(Br)cc2[nH]1	-3%	-9%	-11%	-72*	1	0%
Cc1ccc(CCNc2nc3c(S(=O)(=O)c4ccc(C)cc4)nnn3c3ccsc23)cc1	-10%	-2%	7%	.	.	14%
O=C(CN1CCN(C(=O)c2cccc(-n3cnnn3)c2)CC1)Nc1ccccc1Cl	-2%	1%	15%	-73*	-38	2%
Cc1cccc(N2CCN(C(=O)Cn3cnc4sc(C)c(S(=O)(=O)N5CCN(c6ncccn6)CC5)c4c3=O)CC2C)c1 (configuration not stated)	-4%	-8%	-5%	.	.	?
Cc1ccc(Nc2nc(N)nc(CSc3nc4ccccc4s3)n2)cc1	-16%	-1%	-6%	-72*	-3	1%
COc1cccc(CN(C(=O)c2ccc(C(C)(C)C)cc2)C2CCS(=O)(=O)C2)c1 (configuration not stated)	0%	-12%	-15%	.	.	3%
CC(=O)c1ccc(NC(=O)CN2C(=O)CCc3cc(S(=O)(=O)N4CCC(C)CC4)ccc32)cc1	1%	25µM*	0%	.	.	-2%
CCCn1c(CCCNC(=O)c2ccccc2OC)nc2ccccc21	-2%	-2%	41%	.	.	0%
C#Cc1cccc(C(=O)N(Cc2cccnc2)CC2CCCN(C3CCCCC3)C2)c1 (configuration not stated)	.	-4%	.	-19	0	.
